Consider 50 compounds from PubChem BioAssay AID2551 (National Center for Advancing Translational Sciences (NCATS), 2010).

The campaign covered roughly 310,000 compounds. About 17,000 (5.5%) were called active. Another 11% or so got no clear call; they are omitted. Many of the other results were omitted from the sample, so actives are more common in it than they were. Unmarked numbers belong to inactive results. The call rests on the fitted dose curve; in most records, active means well fitted inhibition curve with a large enough effect; inconclusive means small, poorly fitted or top-dose-only effect, or effect the other way; inactive means no such curve, though single readings can be large or run the other way.
On the % scale 0 is the no-effect control and ±100 the full control effect; potency means the concentration at half of the fitted maximal effect.

The target in this assay is Nuclear receptor ROR-gamma (Mus musculus) (UniProt P51450). Briefly: qHTS for inhibitors of ROR gamma transcriptional activity. Further: nearly all actives have a fitted effect of over 60% in size. Particulars: Drosophila S2 Gal4-RORgamma UAS-luciferase reporter, 20 h; series mostly up to 53.6 µM; activity change, negative = inhibition: at the top concentration. A digest of the protocol: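 In this cell-based reporter format, copper sulfate (700 uM final) drives Gal4–ROR gamma fusion expression from a metallothionein promoter in Drosophila Schneider cells; compounds preincubated 1 hr, reporter read after 20 hr at ambient temperature.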
Chain of Nuclear receptor ROR-gamma (Mus musculus) (P51450 whole entry, looked up, the tested form may be a part): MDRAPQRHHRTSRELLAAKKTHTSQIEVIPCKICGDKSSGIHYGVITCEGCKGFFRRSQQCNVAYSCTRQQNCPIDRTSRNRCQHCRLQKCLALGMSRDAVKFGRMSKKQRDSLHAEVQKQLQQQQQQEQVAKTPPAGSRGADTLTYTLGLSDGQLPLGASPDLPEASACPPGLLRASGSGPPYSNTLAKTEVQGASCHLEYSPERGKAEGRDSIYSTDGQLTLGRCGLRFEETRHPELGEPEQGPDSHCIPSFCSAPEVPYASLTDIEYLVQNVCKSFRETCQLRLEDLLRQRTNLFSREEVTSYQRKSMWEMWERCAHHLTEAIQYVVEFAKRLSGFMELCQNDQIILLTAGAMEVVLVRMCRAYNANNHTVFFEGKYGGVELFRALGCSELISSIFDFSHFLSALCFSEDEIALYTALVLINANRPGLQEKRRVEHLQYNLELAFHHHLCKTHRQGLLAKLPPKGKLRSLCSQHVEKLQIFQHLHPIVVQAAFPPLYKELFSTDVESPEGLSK
In the case of `CCOC(=O)/C(C#N)=C/c1ccc(N2CCCCC2)cc1`, the “activity change, negative = inhibition” value was 41.1%. As to `Cc1nnc(N/N=C/c2ccccn2)[nH]c1=O`, the “activity change, negative = inhibition” value is -33.5%. Regarding `CCN1CCN(C(c2cccnc2)c2cc(Cl)c3cccnc3c2O)CC1` (stereo not given), the Potency was 2.82 µM (active). `S=C(Nc1ccc(Br)cc1Cl)NC1CCN(Cc2ccccc2)CC1`: the Potency is 10 µM (active). As to `O=C1/C(=C\c2ccsc2)NC(=S)N1c1ccccc1`, the Potency is 7.08 µM (active).

`Cc1cccc(OCC(=O)Nc2ccc(NC(=O)c3ccco3)c(C)c2)c1`: the “activity change, negative = inhibition” value is -0.762%.

For `C/C(=N/NC(=O)c1ccc(NC(=O)c2ccc(F)cc2)cc1)c1ccccc1`, the “activity change, negative = inhibition” value was -31.3%. On to `CNC[C@H](CC1CCCCC1)NC[C@H](NCCC1CCCC1)[C@H](C)O`, for which the “activity change, negative = inhibition” value is -39.4%. For `COc1ccc(C(=O)CC(=O)c2ccc(C)cc2)c(O)c1`, the Potency was 10 µM (active). For `CC(=O)NCCc1nc2cc(NC(=O)c3ccccc3)ccc2n1C`, the “activity change, negative = inhibition” value was -25.2%. Turning to `Cc1ccc(-c2ccnc3[nH]n(-c4ccccc4)c(=O)c23)cc1`, the “activity change, negative = inhibition” value was 22%. The same measure, in the same setting: in the case of `Cc1cccc(C(=O)N2CCC(c3nc4ccccc4s3)CC2)c1` it was 36.4%; in that of `CC(=O)N1c2ccc(S(=O)(=O)N3CCCC(C(=O)Nc4cccc(Cl)c4)C3)cc2CC1C` (stereo not given), 40.4%; in that of `N#CCC(=O)NC1CCC(CC2CCC(NC(=O)CC#N)CC2)CC1` (stereo not given), 21.4%. Still for that read-out and setting: for `Cc1ccc(/C([O-])=C(/C(=S)NCc2ccco2)[n+]2ccccc2)cc1[N+](=O)[O-]` the value was -3.72%; for `CC1(C)CCCC2=C1CC1C(=O)N(c3ccccc3)C(=O)C1C2` (stereo not given), -12.1%. For `O=C(O)CCC(=O)NCc1ccc2[nH]c3c(c2c1)CCCC3`, the “activity change, negative = inhibition” value is -10.5%.

In the case of `COc1ccc(C(C)NC(=S)NC2CCCCC2)cc1OC` (stereo not given), the Potency is 11.2 µM (active). As to `COc1ccc(CN2CCN(C(=O)CCC(=O)Nc3nnc(C(C)C)s3)CC2)cc1F`, the “activity change, negative = inhibition” value was 21.6%. Still for that read-out and setting: for `COc1ccc(N(C)C(=O)C2CCN(S(=O)(=O)c3cccc4nsnc34)CC2)cc1` the value was 6.09%.

`COc1ccc(CSc2nnnn2-c2ccc(O)cc2)cc1F`: the “activity change, negative = inhibition” value was 7.32%. For the compound `COc1cccc(-c2nnc(NC(=O)c3ccc(S(=O)(=O)N(CC(C)C)CC(C)C)cc3)o2)c1`, the Potency was 0.282 µM (active). For `CCCCc1nc2cc(C(=O)NCCc3cnn(C)c3)ccc2o1`, the “activity change, negative = inhibition” value is 32.8%.

Take `O=C(CN(Cc1ccccc1)C(=O)CCC(=O)Nc1ccccn1)NCCc1ccccc1`: the “activity change, negative = inhibition” value was 24.4%. With `Cn1c(-c2ccco2)nc2cc3ccccc3cc21`, the Potency was 6.31 µM (active).

Take `CCOC(=O)c1c(NC(=O)CSc2nnc(C)c(=O)[nH]2)sc2c1CCC2`: the “activity change, negative = inhibition” value is -24.2%. As to `CCCCC(c1nnnn1CS(=O)(=O)c1ccc(C)cc1)N1CCC(C(N)=O)CC1` (stereo not given), the “activity change, negative = inhibition” value was -7.67%. Regarding `Cc1ccc(/C=N/NC(=O)C2=NNC(c3ccccc3)(c3ccccc3)C2)c(O)c1`, the Potency was 1.26 µM (active). As to `CN(C)CCNC(=O)c1[nH]nc2c1CCc1ccccc1-2`, the “activity change, negative = inhibition” value was -0.392%. The same measure, in the same setting: in the case of `Cc1ccccc1CN1CCNC(=O)C1CC(=O)NCCC1=CCCCC1` (stereo not given) it was 6.29%; in that of `CCc1ccc(N2CC(C(=O)Nc3ccc(S(=O)(=O)Nc4nccs4)cc3)CC2=O)cc1` (stereo not given), 4.98%. On to `COC(=O)c1cc(CNC(=O)CC(C)c2ccccc2)ccc1OC` (stereo not given), for which the “activity change, negative = inhibition” value is 10.8%. Consider `COc1cccc(/C=N/Nc2ncc(C(F)(F)F)cc2Cl)c1O`, for which the Potency was 1.26 µM (active).

For `NC(=O)CN1CCCC1c1ccc2c(c1)OCCO2` (stereo not given), the “activity change, negative = inhibition” value was -5.36%. In the case of `O=C(Nc1ccccc1N1CCCC1)c1ccc2ccccc2c1`, the “activity change, negative = inhibition” value is 7%. As to `C[n+]1ccc(C(=O)NCc2ccccc2)cc1`, the “activity change, negative = inhibition” value is -17.6%. On the same count and under the same terms, in the case of `COc1ccc([N+](=O)[O-])cc1NCC(=O)c1ccc(C)cc1` it was 12.3%.

As to `COCCCNC(=S)NNC(=O)C(O)(c1ccccc1)c1ccccc1`, the “activity change, negative = inhibition” value is -39.9%. Regarding `COc1ccc(S(=O)(=O)N2CCN(C)CC2)c(C)c1`, the activity change, negative = inhibition is 16.1% [at 1.91 µM]. On to `CCCc1nn2c(=O)cc(CSCC(=O)Nc3cccc(C)c3)nc2s1`, for which the “activity change, negative = inhibition” value was -2.84%. On the same count and under the same terms, in the case of `C=CCSc1nc2c(c(=O)[nH]c(=O)n2C)n1Cc1ccccc1` it was 29.8%; in that of `Cn1c(COc2ccc(Cl)cc2)nc2ccccc2c1=O`, 27%.

On to `CCCNC(=O)CCc1c(C)nc2c(c(C)nn2-c2ccc(C)cc2)c1C`, for which the “activity change, negative = inhibition” value was -17.6%. The same measure, in the same setting: in the case of `COc1ccc(C(=O)N[C@H](C(=O)NCc2ccccc2)C(C)C)cc1` it was -13.3%.

For `O=c1c(-c2ccccc2)coc2cc(O)ccc12`, the “activity change, negative = inhibition” value was 28.4%. With `CNC(=S)N/N=C/c1cn(Cc2ccc(C)cc2)c2ccccc12`, the “activity change, negative = inhibition” value was 31.1%. Consider `CCN(C(=O)CSc1nnc(-c2ccncc2)o1)c1ccccc1`, for which the “activity change, negative = inhibition” value was -0.118%. On the same count and under the same terms, for `COc1ccc(CNC(=O)[C@H](Cc2c[nH]c3ccccc23)NC(C)=O)cc1OC` the value was -14.9%. With `Cc1ccccc1C(=O)NC(=S)Nc1ccc(N2CCN(C(=O)c3ccccc3)CC2)cc1`, the Potency was 22.4 µM (active). As to `CSc1cccc(NC(=O)CN2C(=O)COc3ccc(S(=O)(=O)N4CCOCC4)cc32)c1`, the “activity change, negative = inhibition” value is 8.6%.
